Laboratory results as given in PubChem BioAssay (NCI).
About 79,000 compounds went through this panel and 15% of them were active in at least one assay; those are over-represented in the sample as a whole. The source made the active and inactive calls. No stated cut-off is given here; in the data, active means growth inhibition above about 70%; inactive means the rest.

Experiments:
[1] = NCI Yeast Anticancer Drug Screen. Data for the rad52 strain (AID 147);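 further: 0% = growth of vehicle-treated control cultures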; settings: S. cerevisiae rad52 mutant growth inhibition, active compounds read high
Summary of the method: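 Genetically altered yeast (DNA damage repair defect) treated with compound; inhibition calculated relative to vehicle.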

[2] = NCI Yeast Anticancer Drug Screen. Data for the rad50EPP+ strain (AID 151);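 further: 0% = growth of vehicle-treated control cultures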; settings: S. cerevisiae rad50 mutant strain, active compounds read high
Summary of the method: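 Strain rad50EPP+; compound exposure; % growth inhibition vs vehicle.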

[3] = NCI Yeast Anticancer Drug Screen. Data for the mgt1 strain (AID 153); settings: S. cerevisiae mgt1 mutant growth inhibition, active compounds read high
Summary of the method: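 Read-out: yeast growth inhibition vs vehicle control. Strain mgt1, drawn from a panel altered in DNA damage repair or cell cycle control.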

[4] = NCI Yeast Anticancer Drug Screen. Data for the rad50 strain (AID 155);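 further: 0% = growth of vehicle-only cultures of the same strain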; settings: S. cerevisiae rad50 strain growth inhibition, active compounds read high
Summary of the method: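 Vehicle-treated cultures provide the reference for the growth inhibition reported for compound-exposed, repair-deficient yeast.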

[5] = NCI Yeast Anticancer Drug Screen. Data for the mec2-1 strain (AID 157); settings: S. cerevisiae mec2-1 strain, active compounds read high
Summary of the method: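 Cells of the genetically defined mec2-1 yeast strain are incubated with test compound. Inhibition of growth is calculated against vehicle-treated controls.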

[6] = NCI Yeast Anticancer Drug Screen. Data for the rad14 strain (AID 159);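 further: 0% = growth of vehicle-treated control cultures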; settings: S. cerevisiae rad14 strain growth inhibition, active compounds read high
Summary of the method: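 Inhibition of growth is reported for a repair-deficient yeast mutant following compound treatment, calculated relative to cultures that received vehicle.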

[7] = NCI Yeast Anticancer Drug Screen. Data for the sgs1 mgt1 strain (AID 161);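 further: 0% = growth of cultures given vehicle only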; settings: S. cerevisiae sgs1 mgt1 strain, active compounds read high
Summary of the method: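 Test agents were incubated with a DNA-repair-mutant yeast strain. Growth was then read and compared against vehicle-treated controls.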

[8] = NCI Yeast Anticancer Drug Screen. Data for the CLN2oe strain (AID 163);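 further: 0% = growth of vehicle-only control cultures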; settings: S. cerevisiae CLN2oe strain, active compounds read high
Summary of the method: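 Strain altered in cell-cycle control, incubated with compound; growth compared to solvent-treated controls.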

[9] = NCI Yeast Anticancer Drug Screen. Data for the cln2 rad14 strain (AID 165);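 further: 0% = growth equal to vehicle treated cultures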; settings: S. cerevisiae cln2 rad14 strain, active compounds read high
Summary of the method: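 The screen exposed genetically defined yeast (cln2 rad14) to test compounds and scored growth inhibition relative to vehicle-treated controls.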

[10] = NCI Yeast Anticancer Drug Screen. Data for the bub3 strain (AID 167); settings: S. cerevisiae bub3 mutant strain, active compounds read high
Summary of the method: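 Mutant yeast screening strain plus compound; vehicle-treated cultures serve as the 0% inhibition reference.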

[11] = NCI Yeast Anticancer Drug Screen. Data for the wt2 strain (AID 169); settings: S. cerevisiae wt2 strain growth inhibition, active compounds read high
Summary of the method: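 Steps: yeast strain treated with compound; growth recorded; inhibition calculated relative to cultures given vehicle alone.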

[12] = NCI Yeast Anticancer Drug Screen. Data for the mlh1 strain (AID 171);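 further: 0% = growth of vehicle-treated control cultures of the same strain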; settings: S. cerevisiae mlh1 strain growth inhibition, active compounds read high
Summary of the method: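 Yeast screen: mutant strain plus compound, growth scored against vehicle control wells.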

[13] = NCI Yeast Anticancer Drug Screen. Data for the mlh1 rad18 strain (AID 175); settings: S. cerevisiae mlh1 rad18 strain growth inhibition, active compounds read high
Summary of the method: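 Compound-treated yeast growth, normalised to vehicle controls. Strain bears defined DNA repair mutations.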

[14] = NCI Yeast Anticancer Drug Screen. Data for the rad18 strain (AID 177); settings: S. cerevisiae rad18 mutant growth inhibition, active compounds read high
Summary of the method: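 Inhibition values reflect reduced yeast growth compared with vehicle-treated controls, using a strain engineered with a DNA damage repair defect.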

[15] = NCI Yeast Anticancer Drug Screen. Data for the sgs1 strain (AID 173);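 further: 0% = growth of vehicle-only control cultures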; settings: S. cerevisiae sgs1 mutant, active compounds read high
Summary of the method: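 Inhibition of yeast growth served as the measure. The mutant strain was treated with each compound, and growth was normalised to cultures receiving vehicle alone.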

[16] = at 5.0 µM (retest, dose inferred, filed as 0.5)
[17] = at 50.0 µM (retest, dose inferred, filed as 5.0)

Measured: growth inhibition

C/C(=N\Nc1ccc([N+](=O)[O-])cc1[N+](=O)[O-])c1sc(-n2nc(-c3ccccc3)cc2-c2ccccc2)nc1C
active: [4]; at 50.0 µM 80% | [7]; at 50.0 µM 75.3% | [10]; [17] 74% | [10]; at 50.0 µM 79% | [13]; at 50.0 µM 79.3%
inactive: [1]; at 1.2 µM -1% | [1]; at 3.7 µM 13% | [1]; at 11.0 µM 7% | [1]; at 33.0 µM 0% | [1]; at 100.0 µM 26% | [2]; at 1.2 µM 7% | [2]; at 3.7 µM 22% | [2]; at 11.0 µM 27% | [2]; at 33.0 µM 50% | [2]; at 100.0 µM 59% | [3]; at 1.2 µM 18% | [3]; at 3.7 µM 6% | [3]; at 11.0 µM 6% | [3]; at 33.0 µM 32% | [3]; at 100.0 µM 60% | [4]; at 1.2 µM -1% | [4]; at 3.7 µM 0% | [4]; [16] 25% | [4]; at 11.0 µM -15% | [4]; at 33.0 µM 4% | [4]; [17] 62% | [4]; at 100.0 µM 10% | [5]; at 1.2 µM 11% | [5]; at 3.7 µM 16% | [5]; [16] 0% | [5]; at 11.0 µM 15% | [5]; at 33.0 µM 22% | [5]; [17] 16% | [5]; at 50.0 µM 66% | [5]; at 100.0 µM 34% | [6]; at 1.2 µM -7% | [6]; at 3.7 µM -13% | [6]; at 11.0 µM -15% | [6]; at 33.0 µM -9% | [6]; at 100.0 µM -6% | [7]; [16] 11% | [7]; [17] 57% | [8]; at 1.2 µM 8% | [8]; at 3.7 µM 12% | [8]; at 11.0 µM 9% | [8]; at 33.0 µM 18% | [8]; at 100.0 µM 26% | [9]; [16] 29% | [9]; [17] 34% | [9]; at 50.0 µM 61.6% | [10]; at 1.2 µM 15% | [10]; at 3.7 µM 25% | [10]; [16] 31% | [10]; at 11.0 µM 46% | [10]; at 33.0 µM 42% | [10]; at 100.0 µM 62% | [11]; at 1.2 µM -21% | [11]; at 3.7 µM -22% | [11]; at 11.0 µM -25% | [11]; at 33.0 µM -11% | [11]; at 100.0 µM 68% | [12]; at 1.2 µM 1% | [12]; at 3.7 µM -15% | [12]; at 11.0 µM -16% | [12]; at 33.0 µM 5% | [12]; at 100.0 µM 25% | [13]; [16] 24% | [13]; [17] 60% | [14]; at 1.2 µM -9% | [14]; at 3.7 µM 11% | [14]; at 11.0 µM 14% | [14]; at 33.0 µM 24% | [14]; at 100.0 µM 36%

O=C1C=C(Cl)C(=O)C(c2ccc(Cl)cc2)=C1
active: [1]; at 33.0 µM 98% | [1]; at 100.0 µM 96% | [2]; at 11.0 µM 83% | [2]; at 33.0 µM 98% | [2]; at 100.0 µM 96% | [3]; at 11.0 µM 82% | [3]; at 33.0 µM 98% | [3]; at 100.0 µM 97% | [4]; at 33.0 µM 97% | [4]; [17] 97% | [4]; at 50.0 µM 91.5% | [4]; at 100.0 µM 97% | [5]; at 33.0 µM 98% | [5]; [17] 99% | [5]; at 50.0 µM 92.5% | [5]; at 100.0 µM 97% | [6]; at 33.0 µM 95% | [6]; at 100.0 µM 96% | [7]; [17] 95% | [7]; at 50.0 µM 93.5% | [8]; at 33.0 µM 98% | [8]; at 100.0 µM 96% | [9]; [17] 98% | [9]; at 50.0 µM 90.8% | [10]; at 33.0 µM 98% | [10]; [17] 98% | [10]; at 50.0 µM 91.8% | [10]; at 100.0 µM 94% | [11]; at 33.0 µM 94% | [11]; at 100.0 µM 96% | [12]; at 11.0 µM 84% | [12]; at 33.0 µM 97% | [12]; at 100.0 µM 96% | [15]; at 33.0 µM 98% | [15]; at 100.0 µM 96% | [13]; [17] 97% | [13]; at 50.0 µM 91.6% | [14]; at 33.0 µM 96% | [14]; at 100.0 µM 97%
inactive: [1]; at 1.2 µM -33% | [1]; at 3.7 µM -7% | [1]; at 11.0 µM 11% | [2]; at 1.2 µM 40% | [2]; at 3.7 µM 49% | [3]; at 1.2 µM 2% | [3]; at 3.7 µM 39% | [4]; at 1.2 µM -4% | [4]; at 3.7 µM -1% | [4]; [16] 21% | [4]; at 11.0 µM 44% | [5]; at 1.2 µM 0% | [5]; at 3.7 µM 34% | [5]; [16] 21% | [5]; at 11.0 µM 67% | [6]; at 1.2 µM 11% | [6]; at 3.7 µM 23% | [6]; at 11.0 µM 42% | [7]; [16] 17% | [8]; at 1.2 µM 31% | [8]; at 3.7 µM 32% | [8]; at 11.0 µM 69% | [9]; [16] 24% | [10]; at 1.2 µM 5% | [10]; at 3.7 µM 20% | [10]; [16] 6% | [10]; at 11.0 µM 62% | [11]; at 1.2 µM -27% | [11]; at 3.7 µM -9% | [11]; at 11.0 µM 13% | [12]; at 1.2 µM 34% | [12]; at 3.7 µM 61% | [15]; at 1.2 µM 18% | [15]; at 3.7 µM 37% | [15]; at 11.0 µM 66% | [13]; [16] 39% | [14]; at 1.2 µM 16% | [14]; at 3.7 µM -4% | [14]; at 11.0 µM 53%
